Measured values published in ChEMBL document CHEMBL4513216, “Probing the Open Global Health Chemical Diversity Library for Multistage-Active Starting Points for Next-Generation Antimalarials” (ACS Infect Dis, 2020).
The campaign covered roughly 69,000 compounds. About 8,600 (12%) showed an effect of 50% or more. What follows is part of a selection rich in strong results, with near analogues and random picks from the rest.

System: Plasmodium berghei
Experiment: Screen against P. berghei liver stage (PbLuc), transformed with Luciferase, at 10uM
Type: functional, HepG2
Details: tested at 10 uM

Row | Structure (SMILES) | INHIBITION
1 | COCc1noc(CC2CN(c3ncnc4sc(C)c(C)c34)CCO2)n1 (stereo not drawn) | -12.5%
2 | CC(C)c1cc(NC(=O)CN2CCn3c(nnc3C3CC3)C2)on1 | 7.5%
3 | O=C(NCc1ccccn1)c1cnc(C2CCCN2)cn1 (stereo not drawn) | 18.3%
4 | Cc1ccnn1CCNC(=O)c1cnc(N(C)C)nc1 | -43.452%
5 | Cc1ccc(Cl)cc1NCc1nc2n(n1)CCCCC2 | 25.1%
6 | Cc1ccoc1C(=O)NC1CCN(Cc2ccccc2C#N)CC1 | -9.37%
7 | CC(=O)N1CC(C)CN(C(=O)c2cnccn2)c2ccccc21 (stereo not drawn) | 60.7%
8 | CCC(NC(=O)c1cc(CC(C)C)nn1C)c1ccnn1C (stereo not drawn) | -18.2%
9 | COCc1nc2cc(NCc3sc(C)nc3C)ccc2o1 | 65.4%
10 | CC(C)c1noc(CCC(=O)NCC2CCC(C(N)=O)CC2)n1 (stereo not drawn) | -21.8%
11 | COc1c(C)cnc(CNC(=O)CCOCC(C)C)c1C | -74%
12 | CN(Cc1ccccn1)C1CC2(CCN(Cc3cccnc3)CC2)C1 | 33%
13 | CC(=O)c1cccc(OCCCC(=O)N(C)Cc2cnc(C)s2)c1 | 55.4%
14 | O=C(NCc1ccccc1F)NCC(O)c1cccc(F)c1 (stereo not drawn) | -24.3%
15 | CN1CCN(C2CCN(c3cnc4ccccc4n3)CC2)C1=O | 76.5%
16 | CC(C)(C)CN1CCC(c2nnc(Cn3ccnc3)n2C2CC2)CC1 | 38%
17 | Cc1ccsc1CN(C)C(=O)c1cc2c([nH]c1=O)CCCC2=O | -1.95%
18 | Cc1cccc(C(=O)N2CCN(c3ccc(-n4cccc4)nn3)CC2)c1 | 51.5%
19 | CC(=O)N1C[C@H]2CCCN(S(=O)(=O)c3ccc(Cl)s3)[C@H]2C1 | 3.48%
20 | Cc1ccc(C(=O)N2CCC3(CC(N(C)c4ccncn4)C3)C2)cn1 (stereo not drawn) | 41.2%
21 | Cc1cc(N2CCCN(C(=O)Cc3ccc(O)c(Cl)c3)CC2)ccn1 | 65.1%
22 | O=C(NCCO)c1coc(CN2CCN(c3ccccc3F)CC2)n1 | 26.9%
23 | COc1cc(Cc2nc3c([nH]2)CC(C)(C)CNC3=O)cc(OC)c1 | 59.4%
24 | COC(=O)c1ccc(N2CCN(C(=O)c3cnn(C)c3)C(C)C2)cc1 (stereo not drawn) | 63.6%
25 | CC(C)CCc1noc(C[S+]([O-])CC(=O)NCc2ccccc2)n1 (stereo not drawn) | 55.3%
26 | COCC1c2c(cnn2C)CCN1Cc1ccco1 (stereo not drawn) | 35.8%
27 | Fc1cccc2ncnc(NCC3(N4CCOCC4)CCSC3)c12 (stereo not drawn) | 91.1%

Row | Structure (SMILES) | INHIBITION
28 | CC(C)N1CCC2(CC1)CC(=O)N(Cc1cc(F)cc(F)c1)C2 | 35.1%
29 | CC(C)n1nnnc1-c1ccc(NC(=O)C(C)(C)C#N)cc1F | 6.09%
30 | CC(=O)N1C[C@H]2CC[C@@H](C1)N(C(=O)CCc1n[nH]c3c1CCCC3)C2 | 48.5%
31 | NC(=O)c1ccnc(N2CCN(Cc3ccc(F)cc3Cl)CC2)c1 | 83.2%
32 | Fc1cccc(C2CCCCN2Cc2nc(-c3cnccn3)no2)c1 (stereo not drawn) | -12.6%
33 | CCc1[nH]ncc1C(=O)N1CCOC(c2nc(C)n[nH]2)C1 (stereo not drawn) | 25.6%
34 | CCn1c(C2CCNCC2)nn(CCn2cncn2)c1=O | 32%
35 | Cc1ccc(-c2nnc(C3CCCN3S(=O)(=O)c3cnn(C)c3C)o2)s1 (stereo not drawn) | 19.02%
36 | Cc1ccc(OCC(O)CNC(=O)C2(c3ccc(F)cc3)CC2)cc1 (stereo not drawn) | -26.1%
37 | O=C(NCCCc1nc(=O)[nH][nH]1)Nc1cccc(F)c1 | 48%
38 | O=C1NCC(C(=O)NCc2ccccc2CN2CCOCC2)N1 (stereo not drawn) | 15.2%
39 | CN(C)S(=O)(=O)N1CCC2(COCc3cnc(-c4ccccc4)nc32)C1 (stereo not drawn) | 29.7%
40 | COc1ccc(-n2cc(CNC(=O)c3cc[nH]n3)nn2)cc1 | -120%
41 | CCOCCN1Cc2cnn(C)c2C(COCC)C1 (stereo not drawn) | 42.7%
42 | CC(C)c1noc(CCC(=O)NCC2CC2)n1 | 38.5%
43 | Cc1cc(C2CCC2)nc(NCC(C)(C)CO)n1 | -7.53%
44 | Cc1nc(CCCNC(=O)c2cc(F)ccc2O)n[nH]1 | 46.6%
45 | CN(C)C(=O)c1ccn(COc2ccccc2Cl)n1 | -28%
46 | CN([C@@H]1CCC[C@@H](n2ccnc2)[C@@H]1O)S(=O)(=O)c1cn(C)cn1 | 13.7%
47 | CC(C)Cc1cc(NC(=O)c2cccnc2)n(C)n1 | -10.6%
48 | Cc1nc2c(c(N3CCCOCC3)n1)CCN(c1nccs1)CC2 | 41.1%
49 | CCc1nnsc1C(=O)NC1CCN(CCOc2ccc(Br)cc2)CC1 | 80%
50 | Cc1ccccc1OCC(O)CN1CCC(Cn2cccn2)CC1 (stereo not drawn) | 17.5%
51 | COc1ccc(CN(Cc2cnc(N)nc2)CC2CCCO2)c(OC)c1 (stereo not drawn) | 23.2%
52 | CC(C)(C)c1nc(NS(=O)(=O)c2cccc(F)c2)no1 | 82.2%
53 | CN(Cc1noc(C2CC2)n1)C1CCN(Cc2ccncc2)C1 (stereo not drawn) | 45.8%
